Assay outcomes from PubChem BioAssay.
Cycloheximide cs: affects cycloheximide protein synthesis inhibition readout, counter-screen. 300,000 compounds, 12% hits. max response, %. AID 2314. cell reporter, cycloheximide protein synthesis inhibition counterscreen; in the data active means max response mostly above about 13%, no sharp cut-off; inactive means mostly below about 14%; further: read at 38.3 µM for the half of the compounds with a filed dose; 0% is about no effect
Shiga toxin inh: blocks Shiga toxin action in Vero cells | Vero cells, Shiga toxin protein synthesis inhibition reporter | inhibition, % at 38.7 µM | 290,000 compounds, 9.2% hits; in the data active means inhibition mostly above about 28%, no sharp cut-off; inactive means mostly below about 43%; further: 0% is about no effect
NS1 inh: influenza NS1 inhibition; Potency, µM (titrated, usually from 46.1 µM), for the others: at the highest dose activity, positive = more growth; 270,000 compounds, 0.4% hits; further: potency means the concentration at half of the fitted maximal effect; actives are rising curves; nearly all actives have a fitted effect of over 50% in size
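S. cerevisiae expressing influenza A NS1, grown in glucose, washed, then diluted 1:100 into pH 6.0 -URA galactose medium with 23 nl compound. Growth recovery read as OD600; NS1-free strain serves as control.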
SARS PLP yeast: SARS-CoV PLP inhibition in yeast; S. cerevisiae expressing SARS-CoV PLpro, growth rescue; Potency, µM (highest dose often 32.9 µM), for inactives: at the highest dose activity, positive = growth rescue, most hits filed as activators; 330,000 compounds, 0.19% hits; AID 485353; further: potency means the concentration at half of the fitted maximal effect; 0% is about no effect; nearly all actives have a fitted effect of over 55% in size
An asterisk follows results filed as active; u = inconclusive; x = no result shown; + = active, no number; ! = not active in a repeat; [ ] = dose if it differs, or a comment. An excerpt weighted towards active compounds, which were near 12% of everything screened. Unless noted, the call rests on the fitted dose curve.

SMILES	Cycloheximide cs	Shiga toxin inh	NS1 inh	SARS PLP yeast
COc1ccccc1CNC(=O)Cn1c(=O)c2cccn2c2cccnc21	6	7	-12%	-2%
N/C(=N\OC(=O)Oc1ccccc1)c1ccc(Br)cc1	-4	-22	-35%	1%
Cc1cccn2cc(-c3ccc(Cl)cc3)nc12	45*	62*	-6%	-4%
O=C(O)c1cccc(-n2c(-c3cnccn3)n[nH]c2=S)c1	1	3	x	1%
CCOc1ccc(NC(=O)c2ccco2)cc1	30*	47*	-1%	-14%
Cc1cccc(N=C2NC(=O)/C(=C/c3cccn3C)S2)c1C	3	14	-50%	-2%
O=C(c1cc(-c2cccc(O)c2)on1)N1CCCC1	37*	62*	-1%	-11%
COc1ccc([N+](=O)[O-])cc1NC(=O)Cn1ccsc1=N	-9	-14	-3%	4%
Cc1ccc(NC(=O)NNS(=O)(=O)c2ccc(Br)cc2)cc1	-2	13	1%	3%
C/C(CC(=O)NCc1ccccc1)=N\NC(=O)c1cnccn1	12*	40*	-1%	29%
COC(=O)c1nc2ccc(C)cn2c1F	19*	36	10%	-2%
Brc1ccc(Nc2nc3ccccc3n3nnnc23)cc1	65*	100	-6%	-20%
COc1ccc(-c2csc3nc(C)nc(N4CCN(c5ccc(C(C)=O)cc5)CC4)c23)cc1OC	31*	65*	x	-3%
CCN(CC)C(=O)c1ccc(S(=O)(=O)c2ccccc2)cc1	-4	-5	u	3%
Cn1nc(C(F)(F)F)cc1C(=O)Nc1ccc(Cl)cc1	5	8	-38%	-5%
O=C(CSc1nnc(-c2ccc(Cl)s2)o1)N1CCOCC1	15	62*	u	28%
COC(=O)N/N=C/c1ccc(Oc2ccccc2)cc1	46*	92*	x	-7%
COc1cccc(C2=NOC(C(=O)N3CCc4ccccc4C3)C2)c1 (stereo not drawn)	12*	26*	-46%	-18%
CCOC(=O)c1ccc(NC(=O)[C@@H](NC(N)=O)C(C)C)cc1	-2	-5	-4%	0%
O=C(N/N=C/c1ccc(C(F)(F)F)cc1)c1ccncc1	3	7	7%	-6%
O=c1oc2ccccc2n1CCCOc1ccccc1	33*	95*	-5%	-5%
CC1CC(C)CN(CCCNC(=O)C2CCCN(S(=O)(=O)N3CC(C)CC(C)C3)C2)C1 (stereo not drawn)	9	-10	-63%	0%
O=C(N[C@@H](Cc1c[nH]c2ccccc12)C(=O)NC1CC1)c1ccccc1Cl	47*	28	4%	6%
Clc1ccc2nc(-c3ccccc3)cn2c1	34*	44*	-6%	3%
Cc1n[nH]c(C)c1N=Nc1ccc(Br)cc1	27*	51	0%	-16%
SMILES	Cycloheximide cs	Shiga toxin inh	NS1 inh	SARS PLP yeast
Cn1c(=O)c2c(SCC(=O)N3CCCC3)nc(-c3ccccc3)nc2n(C)c1=O	-1	-9	10%	-4%
Cc1ccc(C)c(C(=O)CSc2n[nH]c(C)n2)c1	6	-27	0%	-10%
COc1ccc(NC(=O)/C(C#N)=C/c2ccc(-c3ccccc3C(=O)O)o2)cc1	2	-9	u	-7%
CC(=O)c1cccc(NC(=O)CN(C)S(=O)(=O)c2ccccc2)c1	16	33	-3%	0%
Cn1c(CO)cnc1SCc1ccc(F)cc1	17*	50*	x	2%
Cc1ccc(Cn2nnc3c(=O)[nH]c(C(=O)NCc4ccco4)nc32)cc1	25*	111*	-6%	7%
O=C(NNc1ncnc2ccccc12)c1cccc(Cl)c1	31*	52*	4%	1%
Cc1csc2nc(CCNS(=O)(=O)c3cccs3)cn12	18*	32	-10%	0%
CCOc1ccc(-c2nnn(CC(=O)c3ccc4c(c3)OCCO4)n2)cc1OCC	34*	18	0%	-3%
CC(=O)c1ccc(NC(=O)COC(=O)C2CC3C=CC2C3)cc1 (stereo not drawn)	x	x	x	-4%
Cc1nonc1C(=O)N/N=C/c1cc2c(cc1Br)OCO2	28*	46	1%	1%
CCn1c2ccc(C)cc2c2nc3cc(C(=O)O)ccc3nc21	44*	61*	-27%	-101%
Cc1occc1-c1nnc(SCC(=O)c2ccc(Cl)cc2)n1CC1CCCO1 (stereo not drawn)	2	37	9%	0%
